Experiment: T. brucei methionyl-tRNA synthetase enzyme inhibition – biochemical, radioactivity, round 1, late-stage follow-up (AID 743060)
Conditions: purified enzyme, radiolabel aminoacylation, scintillation, 2 h; at 10 µM; stronger effect = higher value

Structure (SMILES) | inhibition
CCN(CCc1nc2ccc(C)cc2[nH]1)C(=O)c1ccc2ncccc2c1 | -5.17%
O=C(Cn1cc(C(=O)COc2ccccc2)c2ccccc21)Nc1cccc(C(F)(F)F)c1 | -11.8%
COc1ccc(NC(=O)C2CC(=O)n3c(nc4ccccc43)N2)cc1 (stereo unspecified) | -13.4%
Cn1c(CCNC(=O)c2ccc(Cl)cc2)nc2ccccc21 | 3.39%
O=C(Cn1cc(C(=O)C(=O)N2CCOCC2)c2ccccc21)Nc1cccc(C(F)(F)F)c1 | 100%
CC(C)(C)[C@H]1C=C(C(=O)NCc2nc3ccccc3[nH]2)O[C@@H](OCc2ccc(CO)cc2)C1 | 83.8%
Oc1c(Cl)cc(Cl)cc1CNc1nc2ccccc2[nH]1 | 98.7%
O=C(Cn1cc(C(=O)C(=O)N2CCOCC2)c2ccccc21)NCc1ccccc1 | 16.7%
O=C(NCc1nc2ccccc2[nH]1)C1=C[C@H](c2ccc(Br)cc2)C[C@H](OCc2ccc(CO)cc2)O1 | 94.6%
CCCCCCCCCC1NC(C(=O)O)Cc2c1[nH]c1ccccc21 (stereo unspecified) | 93.2%
Cc1ccc(C(=O)NCCc2nc3ccccc3[nH]2)cc1C | -3.55%
CCN(CC)C(=O)C(=O)c1cn(CC(=O)Nc2ccccc2OC)c2ccccc12 | -11.4%
CN(Cc1cc(Cl)cc(Cl)c1)[C@H]1C[C@H]2c3[nH]c4ccccc4c3CCN2C(=O)[C@H]1CO | 101%
C[C@H](O)[C@@H]1C(=O)N2CCc3c([nH]c4ccccc34)[C@@H]2C[C@@H]1N(C)Cc1ccc2c(c1)OCO2 | 80.4%
Cc1cc2cc(C(=O)N3CCCC(c4nc5ccccc5[nH]4)C3)ccc2o1 (stereo unspecified) | 78.2%
CC(=O)c1ccc(N2CCN(C(=O)CCCn3c(=O)[nH]c4ccc(Br)cc4c3=O)CC2)cc1 | 97%

Reference: PubChem BioAssay AID743060 (The Scripps Research Institute Molecular Screening Center, 2013)
